Biological target: AgAbp1
Experiment: SPOT peptide array binding signal intensity (averaged, normalized) (arbitrary units (background-subtracted, floor 0; scale differs between SH3 domains)); higher = stronger binding of the SH3 domain to the peptide
Outline: (§1)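 Spot intensities were captured after detection with anti-GST antibody, an HRP-linked anti-mouse secondary and luminol, and quantified with Genespotter. The probes were GST-fused SH3 domains from four yeast species, produced in E. coli BL21(DE3), purified on glutathione Sepharose and incubated at 10 μg/ml overnight at 4°C on cellulose-bound synthetic 15-mer peptides with cysteines replaced by serines. Binding signal is the normalized, background-subtracted spot intensity averaged over replicates, and its arbitrary units differ between domains.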

| Binder | SPOT peptide array binding signal intensity |
| --- | --- |
| IVNKPLPPLPVAGSS | 177 |

Biological target: AgBbc1
Experiment: as above
Outline: as §1

| Binder | SPOT peptide array binding signal intensity |
| --- | --- |
| IVNKPLPPLPVAGSS | ≤ 0 |

Biological target: AgBem1-D1
Experiment: as above
Outline: as §1

| Binder | SPOT peptide array binding signal intensity |
| --- | --- |
| IVNKPLPPLPVAGSS | 5.5 |

Biological target: AgBzz1-D1
Experiment: as above
Outline: as §1

| Binder | SPOT peptide array binding signal intensity |
| --- | --- |
| IVNKPLPPLPVAGSS | 30 |

Biological target: AgBzz1-D2
Experiment: as above
Outline: as §1

| Binder | SPOT peptide array binding signal intensity |
| --- | --- |
| IVNKPLPPLPVAGSS | 17.5 |

Biological target: AgCyk3
Experiment: as above
Outline: as §1

| Binder | SPOT peptide array binding signal intensity |
| --- | --- |
| IVNKPLPPLPVAGSS | ≤ 0 |

Biological target: AgFus1
Experiment: as above
Outline: as §1

| Binder | SPOT peptide array binding signal intensity |
| --- | --- |
| IVNKPLPPLPVAGSS | 1.5 |

Biological target: AgHof1
Experiment: as above
Outline: as §1

| Binder | SPOT peptide array binding signal intensity |
| --- | --- |
| IVNKPLPPLPVAGSS | 748 |

Biological target: AgHse1
Experiment: as above
Outline: as §1

| Binder | SPOT peptide array binding signal intensity |
| --- | --- |
| IVNKPLPPLPVAGSS | 17.5 |

Biological target: AgLsb1
Experiment: as above
Outline: as §1

| Binder | SPOT peptide array binding signal intensity |
| --- | --- |
| IVNKPLPPLPVAGSS | ≤ 0 |

Biological target: AgLsb4
Experiment: as above
Outline: as §1

| Binder | SPOT peptide array binding signal intensity |
| --- | --- |
| IVNKPLPPLPVAGSS | 7.5 |

Biological target: AgMyo5
Experiment: as above
Outline: as §1

| Binder | SPOT peptide array binding signal intensity |
| --- | --- |
| IVNKPLPPLPVAGSS | ≤ 0 |

Biological target: AgNbp2
Experiment: as above
Outline: as §1

| Binder | SPOT peptide array binding signal intensity |
| --- | --- |
| IVNKPLPPLPVAGSS | ≤ 0 |

Biological target: AgRvs167
Experiment: as above
Outline: as §1

| Binder | SPOT peptide array binding signal intensity |
| --- | --- |
| IVNKPLPPLPVAGSS | 2.33 |

Biological target: AgSho1
Experiment: as above
Outline: as §1

| Binder | SPOT peptide array binding signal intensity |
| --- | --- |
| IVNKPLPPLPVAGSS | 6850 |

Biological target: AgSla1-D1-D2
Experiment: as above
Outline: as §1

| Binder | SPOT peptide array binding signal intensity |
| --- | --- |
| IVNKPLPPLPVAGSS | 1 |

Biological target: AgSla1-D3
Experiment: as above
Outline: as §1

| Binder | SPOT peptide array binding signal intensity |
| --- | --- |
| IVNKPLPPLPVAGSS | ≤ 0 |

Biological target: CaAbp1-D1
Experiment: as above
Outline: as §1

| Binder | SPOT peptide array binding signal intensity |
| --- | --- |
| IVNKPLPPLPVAGSS | 21.5 |

Biological target: CaAbp1-D2
Experiment: as above
Outline: as §1

| Binder | SPOT peptide array binding signal intensity |
| --- | --- |
| IVNKPLPPLPVAGSS | 48 |

Biological target: CaBbc1
Experiment: as above
Outline: as §1

| Binder | SPOT peptide array binding signal intensity |
| --- | --- |
| IVNKPLPPLPVAGSS | ≤ 0 |

Biological target: CaBem1-D1
Experiment: as above
Outline: as §1

| Binder | SPOT peptide array binding signal intensity |
| --- | --- |
| IVNKPLPPLPVAGSS | ≤ 0 |

Biological target: CaBzz1-D1
Experiment: as above
Outline: as §1

| Binder | SPOT peptide array binding signal intensity |
| --- | --- |
| IVNKPLPPLPVAGSS | 459 |

Biological target: CaBzz1-D2
Experiment: as above
Outline: as §1

| Binder | SPOT peptide array binding signal intensity |
| --- | --- |
| IVNKPLPPLPVAGSS | ≤ 0 |

Biological target: CaCyk3
Experiment: as above
Outline: as §1

| Binder | SPOT peptide array binding signal intensity |
| --- | --- |
| IVNKPLPPLPVAGSS | 0.5 |

Biological target: CaFus1
Experiment: as above
Outline: as §1

| Binder | SPOT peptide array binding signal intensity |
| --- | --- |
| IVNKPLPPLPVAGSS | 232 |

Biological target: CaHof1
Experiment: as above
Outline: as §1

| Binder | SPOT peptide array binding signal intensity |
| --- | --- |
| IVNKPLPPLPVAGSS | 55.2 |

Biological target: CaHse1
Experiment: as above
Outline: as §1

| Binder | SPOT peptide array binding signal intensity |
| --- | --- |
| IVNKPLPPLPVAGSS | 1300 |

Biological target: CaLsb1
Experiment: as above
Outline: as §1

| Binder | SPOT peptide array binding signal intensity |
| --- | --- |
| IVNKPLPPLPVAGSS | ≤ 0 |

Biological target: CaLsb4
Experiment: as above
Outline: as §1

| Binder | SPOT peptide array binding signal intensity |
| --- | --- |
| IVNKPLPPLPVAGSS | ≤ 0 |

Biological target: CaMyo5
Experiment: as above
Outline: as §1

| Binder | SPOT peptide array binding signal intensity |
| --- | --- |
| IVNKPLPPLPVAGSS | ≤ 0 |

Biological target: CaNbp2
Experiment: as above
Outline: as §1

| Binder | SPOT peptide array binding signal intensity |
| --- | --- |
| IVNKPLPPLPVAGSS | ≤ 0 |

Biological target: CaRvs167
Experiment: as above
Outline: as §1

| Binder | SPOT peptide array binding signal intensity |
| --- | --- |
| IVNKPLPPLPVAGSS | 1.17 |

Biological target: CaRvs167-3
Experiment: as above
Outline: as §1

| Binder | SPOT peptide array binding signal intensity |
| --- | --- |
| IVNKPLPPLPVAGSS | ≤ 0 |

Biological target: CaSho1
Experiment: as above
Outline: as §1

| Binder | SPOT peptide array binding signal intensity |
| --- | --- |
| IVNKPLPPLPVAGSS | 6570 |

Biological target: CaSla1-D1-D2
Experiment: as above
Outline: as §1

| Binder | SPOT peptide array binding signal intensity |
| --- | --- |
| IVNKPLPPLPVAGSS | 338 |

Biological target: CaSla1-D3
Experiment: as above
Outline: as §1

| Binder | SPOT peptide array binding signal intensity |
| --- | --- |
| IVNKPLPPLPVAGSS | 0.5 |

Biological target: ScAbp1
Experiment: as above
Outline: as §1

| Binder | SPOT peptide array binding signal intensity |
| --- | --- |
| IVNKPLPPLPVAGSS | 378 |

Biological target: ScBbc1
Experiment: as above
Outline: as §1

| Binder | SPOT peptide array binding signal intensity |
| --- | --- |
| IVNKPLPPLPVAGSS | 0.25 |

Biological target: ScBem1-D1
Experiment: as above
Outline: as §1

| Binder | SPOT peptide array binding signal intensity |
| --- | --- |
| IVNKPLPPLPVAGSS | ≤ 0 |

Biological target: ScBzz1-D1
Experiment: as above
Outline: as §1

| Binder | SPOT peptide array binding signal intensity |
| --- | --- |
| IVNKPLPPLPVAGSS | ≤ 0 |

Biological target: ScBzz1-D2
Experiment: as above
Outline: as §1

| Binder | SPOT peptide array binding signal intensity |
| --- | --- |
| IVNKPLPPLPVAGSS | ≤ 0 |

Biological target: ScCyk3
Experiment: as above
Outline: as §1

| Binder | SPOT peptide array binding signal intensity |
| --- | --- |
| IVNKPLPPLPVAGSS | ≤ 0 |

Biological target: ScFus1
Experiment: as above
Outline: as §1

| Binder | SPOT peptide array binding signal intensity |
| --- | --- |
| IVNKPLPPLPVAGSS | 10 |

Biological target: ScHof1
Experiment: as above
Outline: as §1

| Binder | SPOT peptide array binding signal intensity |
| --- | --- |
| IVNKPLPPLPVAGSS | 1300 |

Biological target: ScHse1
Experiment: as above
Outline: as §1

| Binder | SPOT peptide array binding signal intensity |
| --- | --- |
| IVNKPLPPLPVAGSS | 32 |

Biological target: ScLsb1
Experiment: as above
Outline: as §1

| Binder | SPOT peptide array binding signal intensity |
| --- | --- |
| IVNKPLPPLPVAGSS | ≤ 0 |

Biological target: ScLsb2
Experiment: as above
Outline: as §1

| Binder | SPOT peptide array binding signal intensity |
| --- | --- |
| IVNKPLPPLPVAGSS | ≤ 0 |

Biological target: ScLsb3
Experiment: as above
Outline: as §1

| Binder | SPOT peptide array binding signal intensity |
| --- | --- |
| IVNKPLPPLPVAGSS | 154 |

Biological target: ScLsb4
Experiment: as above
Outline: as §1

| Binder | SPOT peptide array binding signal intensity |
| --- | --- |
| IVNKPLPPLPVAGSS | ≤ 0 |

Biological target: ScMyo3
Experiment: as above
Outline: as §1

| Binder | SPOT peptide array binding signal intensity |
| --- | --- |
| IVNKPLPPLPVAGSS | ≤ 0 |

Biological target: ScMyo5
Experiment: as above
Outline: as §1

| Binder | SPOT peptide array binding signal intensity |
| --- | --- |
| IVNKPLPPLPVAGSS | ≤ 0 |

Biological target: ScNbp2
Experiment: as above
Outline: as §1

| Binder | SPOT peptide array binding signal intensity |
| --- | --- |
| IVNKPLPPLPVAGSS | ≤ 0 |

Biological target: ScPex13
Experiment: as above
Outline: as §1

| Binder | SPOT peptide array binding signal intensity |
| --- | --- |
| IVNKPLPPLPVAGSS | 2500 |

Biological target: ScRvs167
Experiment: as above
Outline: as §1

| Binder | SPOT peptide array binding signal intensity |
| --- | --- |
| IVNKPLPPLPVAGSS | 97.8 |

Biological target: ScSho1
Experiment: as above
Outline: as §1

| Binder | SPOT peptide array binding signal intensity |
| --- | --- |
| IVNKPLPPLPVAGSS | 7450 |

Biological target: ScSla1-D1-D2
Experiment: as above
Outline: as §1

| Binder | SPOT peptide array binding signal intensity |
| --- | --- |
| IVNKPLPPLPVAGSS | 288 |

Biological target: ScSla1-D3
Experiment: as above
Outline: as §1

| Binder | SPOT peptide array binding signal intensity |
| --- | --- |
| IVNKPLPPLPVAGSS | 1.5 |

Biological target: SpAbp1-D1
Experiment: as above
Outline: as §1

| Binder | SPOT peptide array binding signal intensity |
| --- | --- |
| IVNKPLPPLPVAGSS | 1580 |

Biological target: SpBbc1
Experiment: as above
Outline: as §1

| Binder | SPOT peptide array binding signal intensity |
| --- | --- |
| IVNKPLPPLPVAGSS | 1 |

Biological target: SpBzz1-D1
Experiment: as above
Outline: as §1

| Binder | SPOT peptide array binding signal intensity |
| --- | --- |
| IVNKPLPPLPVAGSS | 159 |

Reference: the supplement of paper PMC4466140
